# In the supplement of paper PMC5641865, “A screen for kinase inhibitors identifies antimicrobial imidazopyridine aminofurazans as specific inhibitors of the Listeria monocytogenes PASTA kinase PrkA” (The Journal of Biological Chemistry, 2017):
# Structures can show the parent of a compound that is named as a salt. ± gives the standard deviation of the averaged measurements.
# Test system: Listeria monocytogenes 10403S
# Assay: growth inhibition relative to ceftriaxone-alone control; higher = stronger potentiation of ceftriaxone growth inhibition
# Conditions: 10 µM; ceftriaxone 1 ug/ml; 12 h
# 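Further: End-point A600 read in BHI broth at 37 °C with 2% DMSO, inhibition computed as (1 − OD with compound plus ceftriaxone ÷ OD with ceftriaxone only) × 100.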
row,Compound,growth inhibition
1,c1cc(-c2cnn3nc(N4CCOCC4)ccc23)nc(NC2CC2)n1,-1.92 ± 0.84%
2,C#Cc1cccc(Nc2ncnc3cc(OCCOC)c(OCCOC)cc23)c1 [Erlotinib HCl],18.6 ± 18%
3,CCn1c(-c2nonc2N)nc2ccccc21,-9.18 ± 6.6%
4,CCn1c(-c2nonc2N)nc2cncc(C(=O)N3CC[C@H](N)C3)c21,7.57 ± 2.1%
5,COc1cc2ncn(-c3cc(OCc4ccccc4C(F)(F)F)c(C(C)=O)s3)c2cc1OC,11.2 ± 1.6%
6,C[C@H](NC(=O)/C(C#N)=C/c1cccc(Br)n1)c1ccccc1,99 ± 0.21%
7,COc1cc(Nc2ncc3c(C)nc(-c4cccc(Oc5ccccc5)c4)n3n2)cc(OC)c1OC,-18.3 ± 17%
8,COC(=O)Nc1nc2ccc(Sc3ccc(NC(=O)Nc4cc(C(F)(F)F)ccc4F)cc3)cc2[nH]1,-12.7 ± 13%
9,COc1cc2ncn(-c3cc(O[C@@H](C)c4ccccc4Cl)c(C(N)=O)s3)c2cc1OC,-12.3 ± 4.7%
10,O=C(O)c1ccc(Nc2ncc3c(n2)-c2ccc(Cl)cc2C(c2c(F)cccc2F)=NC3)cc1,91.3 ± 3.5%
11,Cc1ccc(Nc2nccc(N(C)c3ccc4c(C)n(C)nc4c3)n2)cc1S(N)(=O)=O [Pazopanib HCl],20.4 ± 13%
12,COc1ccc(-c2ccncc2)cc1C(N)=O,-4.48 ± 7.1%
13,COc1ccccc1Nc1ncc(-c2ccccc2)o1,1.22 ± 3.5%
14,Cc1cnc(Nc2ccc(OCCN3CCCC3)cc2)nc1Nc1cccc(S(=O)(=O)NC(C)(C)C)c1,39 ± 15%
15,CCCN(CCS(C)(=O)=O)Cc1ccc(-c2ccc3ncnc(Nc4ccc(OCc5cccc(F)c5)c(Cl)c4)c3c2)o1,-7.09 ± 4.2%
16,CC(C)n1nc(-c2ccc3oc(N)nc3c2)c2c(N)ncnc21,-0.352 ± 1.4%
